The values below come from article PMC7862700, “An all-to-all approach to the identification of sequence-specific readers for epigenetic DNA modifications on cytosine”.

What all share (experiment): DAPPL (digital affinity profiling via proximity ligation, sequencing); 10 mM Tris-HCl pH 7.5, 50 mM NaCl, 1 mM DTT, 4% glycerol, room temperature, 30 min; GST-TFs on glutathione beads, 16-mer random dsDNA library, 0.1% formaldehyde crosslink after washing; high values mean tight binding
What all share (conditions): protein: recombinant; tags: N-terminal GST; dsDNA, one strand shown

One test deals with T1, ELK1 (Homo sapiens, UniProt P19419 1-428).
T1 sequence: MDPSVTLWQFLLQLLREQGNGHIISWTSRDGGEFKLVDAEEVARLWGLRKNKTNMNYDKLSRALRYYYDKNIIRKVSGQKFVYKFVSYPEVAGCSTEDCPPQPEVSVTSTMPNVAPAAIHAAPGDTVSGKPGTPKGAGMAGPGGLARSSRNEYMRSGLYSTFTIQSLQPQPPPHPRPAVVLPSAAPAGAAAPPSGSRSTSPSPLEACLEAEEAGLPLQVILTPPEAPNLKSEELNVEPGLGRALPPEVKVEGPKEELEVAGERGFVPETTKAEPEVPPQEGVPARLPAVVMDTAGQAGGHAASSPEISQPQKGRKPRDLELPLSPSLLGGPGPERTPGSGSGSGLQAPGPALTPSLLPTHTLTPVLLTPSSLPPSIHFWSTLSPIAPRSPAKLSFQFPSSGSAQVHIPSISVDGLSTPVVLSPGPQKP
Put shortly: (§1)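 Pools were built from human transcription factors expressed in yeast as GST fusions, captured on glutathione beads and DNA-barcoded, along with a tag-only sample. Incubation with 200 nmole of a 16-mer random double-stranded DNA library lasted 30 min at room temperature in Tris/NaCl/DTT/glycerol buffer, and was followed by washing, 0.1% formaldehyde crosslinking, proximity ligation, PCR amplification and Illumina NextSeq500 sequencing. Binding signal is the quotient of each hexamer's read frequency for a factor and its frequency for the tag-only sample.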

A further test deals with T2, GABPA (Homo sapiens, UniProt Q06546 1-454).
T2 sequence: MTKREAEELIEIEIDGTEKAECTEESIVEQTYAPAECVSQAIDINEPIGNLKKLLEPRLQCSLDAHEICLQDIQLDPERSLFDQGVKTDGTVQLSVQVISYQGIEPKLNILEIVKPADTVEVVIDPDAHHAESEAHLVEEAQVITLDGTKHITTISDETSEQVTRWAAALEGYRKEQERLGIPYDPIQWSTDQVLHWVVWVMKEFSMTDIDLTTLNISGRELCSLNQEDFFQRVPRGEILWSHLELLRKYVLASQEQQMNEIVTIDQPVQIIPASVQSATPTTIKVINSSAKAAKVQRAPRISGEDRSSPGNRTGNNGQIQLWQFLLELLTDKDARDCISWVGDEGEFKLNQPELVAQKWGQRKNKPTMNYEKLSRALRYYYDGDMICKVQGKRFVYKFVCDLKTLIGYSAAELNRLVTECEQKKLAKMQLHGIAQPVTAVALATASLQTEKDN
Put shortly:
as §1

A further test deals with ELF1 (Homo sapiens, UniProt P32519 1-619). The essentials: as §1
A further test has as its target T3, EHF (Homo sapiens, UniProt Q9NZC4 1-300).
T3 sequence: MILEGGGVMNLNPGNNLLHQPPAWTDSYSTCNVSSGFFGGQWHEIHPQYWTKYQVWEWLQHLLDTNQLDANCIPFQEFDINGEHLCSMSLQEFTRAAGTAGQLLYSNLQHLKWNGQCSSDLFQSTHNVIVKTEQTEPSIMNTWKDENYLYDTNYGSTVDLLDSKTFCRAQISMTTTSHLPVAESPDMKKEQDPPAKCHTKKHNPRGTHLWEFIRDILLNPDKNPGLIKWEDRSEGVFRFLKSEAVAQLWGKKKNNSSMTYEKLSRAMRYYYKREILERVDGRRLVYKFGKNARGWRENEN
The essentials:
as §1

The next test deals with SPI1 (Homo sapiens, UniProt P17947 1-270). Put shortly:
as §1

A further test concerns the target SPIB (Homo sapiens, UniProt Q01892 1-262). Put shortly: as §1
In a further test the target is T4, FEV (Homo sapiens, UniProt Q99581 1-238).
T4 sequence: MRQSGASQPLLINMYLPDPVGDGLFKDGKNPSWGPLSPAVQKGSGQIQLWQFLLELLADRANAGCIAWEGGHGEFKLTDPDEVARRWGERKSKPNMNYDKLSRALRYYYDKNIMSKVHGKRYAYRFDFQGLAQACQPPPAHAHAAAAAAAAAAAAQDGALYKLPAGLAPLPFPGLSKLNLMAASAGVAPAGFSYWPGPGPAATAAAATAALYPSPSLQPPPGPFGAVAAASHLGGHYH
Put shortly:
as §1

The target of another test is ETV5 (Homo sapiens, UniProt P41161 1-510). Put shortly:
as §1

The target of another test is ELF4 (Homo sapiens, UniProt Q99607 1-663). The essentials:
as §1

In the next test the target is T5, ELK4 (Homo sapiens, UniProt P28324-2 1-405).
T5 sequence: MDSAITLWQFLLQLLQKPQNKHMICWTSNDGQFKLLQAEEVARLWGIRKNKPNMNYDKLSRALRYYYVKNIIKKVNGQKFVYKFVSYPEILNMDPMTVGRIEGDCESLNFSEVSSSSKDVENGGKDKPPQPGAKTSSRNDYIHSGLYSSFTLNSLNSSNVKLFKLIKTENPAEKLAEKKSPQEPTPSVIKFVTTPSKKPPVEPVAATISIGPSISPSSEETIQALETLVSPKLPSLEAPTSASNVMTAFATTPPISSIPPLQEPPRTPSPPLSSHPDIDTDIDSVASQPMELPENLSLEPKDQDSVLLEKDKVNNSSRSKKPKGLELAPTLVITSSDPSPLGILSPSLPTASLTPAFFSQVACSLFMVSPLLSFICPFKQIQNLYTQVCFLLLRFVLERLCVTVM
Put shortly:
as §1

The next test deals with T6, ETV2 (Homo sapiens, UniProt O00321 1-342).
T6 sequence: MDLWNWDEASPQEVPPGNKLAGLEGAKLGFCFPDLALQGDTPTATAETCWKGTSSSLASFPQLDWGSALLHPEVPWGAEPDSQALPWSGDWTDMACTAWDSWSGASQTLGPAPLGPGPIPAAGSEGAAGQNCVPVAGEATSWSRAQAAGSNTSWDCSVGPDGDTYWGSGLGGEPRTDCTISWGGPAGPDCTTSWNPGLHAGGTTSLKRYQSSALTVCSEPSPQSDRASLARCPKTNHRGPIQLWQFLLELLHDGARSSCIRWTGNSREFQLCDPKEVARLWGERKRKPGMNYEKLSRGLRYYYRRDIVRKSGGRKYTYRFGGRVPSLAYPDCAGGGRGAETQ
The essentials:
as §1

A further test has as its target ETV1 (Homo sapiens, UniProt P50549 1-477). Put shortly: as §1
The target in another test is T7, ERF (Homo sapiens, UniProt P50548 1-548).
T7 sequence: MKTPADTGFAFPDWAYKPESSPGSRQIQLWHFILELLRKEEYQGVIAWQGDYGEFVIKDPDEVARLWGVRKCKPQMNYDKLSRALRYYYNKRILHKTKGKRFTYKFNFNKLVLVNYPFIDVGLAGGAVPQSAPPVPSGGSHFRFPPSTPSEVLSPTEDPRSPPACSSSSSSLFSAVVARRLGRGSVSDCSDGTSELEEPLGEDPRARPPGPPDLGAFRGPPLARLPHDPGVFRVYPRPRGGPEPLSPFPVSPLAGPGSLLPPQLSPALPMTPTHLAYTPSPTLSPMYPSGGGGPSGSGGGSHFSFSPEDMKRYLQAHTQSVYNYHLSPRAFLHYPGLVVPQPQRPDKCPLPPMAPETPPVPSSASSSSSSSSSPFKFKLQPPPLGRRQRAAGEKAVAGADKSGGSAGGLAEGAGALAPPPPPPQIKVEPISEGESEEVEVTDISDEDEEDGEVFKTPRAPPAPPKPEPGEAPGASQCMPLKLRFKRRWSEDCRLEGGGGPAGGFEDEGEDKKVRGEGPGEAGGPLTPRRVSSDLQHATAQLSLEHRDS
The essentials: as §1

A further test addresses T8, ETV3L (Homo sapiens, UniProt Q6ZN32 1-361).
T8 sequence: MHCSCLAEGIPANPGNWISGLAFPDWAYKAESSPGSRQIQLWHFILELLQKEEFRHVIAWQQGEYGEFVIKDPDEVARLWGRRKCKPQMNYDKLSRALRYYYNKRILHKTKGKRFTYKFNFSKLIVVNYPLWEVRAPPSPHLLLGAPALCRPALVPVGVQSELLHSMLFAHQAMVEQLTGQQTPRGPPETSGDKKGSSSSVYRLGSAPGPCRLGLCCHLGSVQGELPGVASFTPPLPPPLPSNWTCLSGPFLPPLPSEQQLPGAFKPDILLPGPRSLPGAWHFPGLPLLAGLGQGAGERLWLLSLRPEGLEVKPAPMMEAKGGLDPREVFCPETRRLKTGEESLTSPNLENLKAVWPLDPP
Put shortly: as §1

The target of another test is T9, ETS2 (Homo sapiens, UniProt P15036 1-469).
T9 sequence: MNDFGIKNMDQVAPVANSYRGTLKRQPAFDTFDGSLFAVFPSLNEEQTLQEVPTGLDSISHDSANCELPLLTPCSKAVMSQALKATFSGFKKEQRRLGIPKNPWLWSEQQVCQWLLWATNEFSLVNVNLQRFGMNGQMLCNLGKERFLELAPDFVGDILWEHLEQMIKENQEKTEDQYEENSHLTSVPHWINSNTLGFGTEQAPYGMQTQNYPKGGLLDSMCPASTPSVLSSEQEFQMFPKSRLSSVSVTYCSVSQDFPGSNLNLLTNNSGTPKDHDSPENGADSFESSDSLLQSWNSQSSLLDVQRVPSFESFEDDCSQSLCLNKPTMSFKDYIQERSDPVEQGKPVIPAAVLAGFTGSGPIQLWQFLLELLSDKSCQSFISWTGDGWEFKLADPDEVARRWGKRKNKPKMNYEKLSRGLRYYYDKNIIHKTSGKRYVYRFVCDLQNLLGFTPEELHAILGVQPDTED
The essentials: as §1

The target of a further test is T10, SPDEF (Homo sapiens, UniProt O95238 1-335).
T10 sequence: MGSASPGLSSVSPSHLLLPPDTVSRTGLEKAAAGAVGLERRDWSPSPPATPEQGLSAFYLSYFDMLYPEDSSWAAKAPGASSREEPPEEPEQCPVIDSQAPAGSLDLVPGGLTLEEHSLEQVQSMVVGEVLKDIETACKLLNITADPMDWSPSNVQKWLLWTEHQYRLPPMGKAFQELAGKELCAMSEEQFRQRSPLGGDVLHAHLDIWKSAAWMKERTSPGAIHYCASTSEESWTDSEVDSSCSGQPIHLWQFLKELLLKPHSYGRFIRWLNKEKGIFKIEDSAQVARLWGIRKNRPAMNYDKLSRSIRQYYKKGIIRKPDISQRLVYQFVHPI
The essentials: as §1

The target of the next test is T11, ETV7 (Homo sapiens, UniProt Q9Y603 1-341).
T11 sequence: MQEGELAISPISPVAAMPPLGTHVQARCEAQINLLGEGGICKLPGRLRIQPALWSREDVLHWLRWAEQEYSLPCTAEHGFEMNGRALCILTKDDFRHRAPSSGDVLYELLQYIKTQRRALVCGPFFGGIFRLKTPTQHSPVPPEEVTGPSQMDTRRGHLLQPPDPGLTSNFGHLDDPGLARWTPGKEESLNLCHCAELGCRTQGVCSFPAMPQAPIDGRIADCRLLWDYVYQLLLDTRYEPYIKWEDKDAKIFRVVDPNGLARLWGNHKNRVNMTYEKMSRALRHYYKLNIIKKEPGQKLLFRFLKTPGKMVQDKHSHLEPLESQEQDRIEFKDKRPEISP
The essentials: as §1

A further test has as its target T12, ETV3 (Homo sapiens, UniProt P41162-2 1-143).
T12 sequence: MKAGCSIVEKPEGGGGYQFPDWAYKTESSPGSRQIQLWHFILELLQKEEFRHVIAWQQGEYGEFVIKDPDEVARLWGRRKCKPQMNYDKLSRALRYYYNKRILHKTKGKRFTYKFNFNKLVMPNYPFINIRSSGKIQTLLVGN
The essentials: as §1

The next test deals with ETV6 (Homo sapiens, UniProt P41212 1-452). Put shortly:
as §1

ETV5, sequence (P41161 whole entry): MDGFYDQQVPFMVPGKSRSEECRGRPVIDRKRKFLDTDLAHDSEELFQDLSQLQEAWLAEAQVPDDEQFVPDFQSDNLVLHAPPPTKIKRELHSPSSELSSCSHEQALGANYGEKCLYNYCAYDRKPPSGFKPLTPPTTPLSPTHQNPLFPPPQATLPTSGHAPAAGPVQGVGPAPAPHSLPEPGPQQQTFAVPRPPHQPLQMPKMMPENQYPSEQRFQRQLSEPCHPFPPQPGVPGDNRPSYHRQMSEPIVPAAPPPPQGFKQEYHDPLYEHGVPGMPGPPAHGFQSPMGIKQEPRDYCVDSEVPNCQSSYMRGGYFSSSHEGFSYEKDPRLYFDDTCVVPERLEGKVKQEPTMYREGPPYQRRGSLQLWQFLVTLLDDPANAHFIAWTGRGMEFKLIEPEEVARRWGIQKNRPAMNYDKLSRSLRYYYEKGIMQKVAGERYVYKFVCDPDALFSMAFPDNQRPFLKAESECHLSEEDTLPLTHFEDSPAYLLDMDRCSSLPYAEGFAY
ETV6, sequence (P41212 whole entry): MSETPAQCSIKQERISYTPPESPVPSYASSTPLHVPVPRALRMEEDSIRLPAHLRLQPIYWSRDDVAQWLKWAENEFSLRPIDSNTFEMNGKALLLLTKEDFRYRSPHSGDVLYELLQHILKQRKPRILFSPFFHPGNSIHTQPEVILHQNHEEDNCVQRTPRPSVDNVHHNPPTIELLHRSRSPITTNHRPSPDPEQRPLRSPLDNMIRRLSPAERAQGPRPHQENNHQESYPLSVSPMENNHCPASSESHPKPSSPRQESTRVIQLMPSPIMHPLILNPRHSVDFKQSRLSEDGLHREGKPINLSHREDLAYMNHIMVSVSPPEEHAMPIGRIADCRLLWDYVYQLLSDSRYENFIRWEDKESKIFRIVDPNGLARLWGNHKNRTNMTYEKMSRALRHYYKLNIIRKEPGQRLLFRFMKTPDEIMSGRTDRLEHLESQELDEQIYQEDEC
ELF1, sequence (P32519 whole entry): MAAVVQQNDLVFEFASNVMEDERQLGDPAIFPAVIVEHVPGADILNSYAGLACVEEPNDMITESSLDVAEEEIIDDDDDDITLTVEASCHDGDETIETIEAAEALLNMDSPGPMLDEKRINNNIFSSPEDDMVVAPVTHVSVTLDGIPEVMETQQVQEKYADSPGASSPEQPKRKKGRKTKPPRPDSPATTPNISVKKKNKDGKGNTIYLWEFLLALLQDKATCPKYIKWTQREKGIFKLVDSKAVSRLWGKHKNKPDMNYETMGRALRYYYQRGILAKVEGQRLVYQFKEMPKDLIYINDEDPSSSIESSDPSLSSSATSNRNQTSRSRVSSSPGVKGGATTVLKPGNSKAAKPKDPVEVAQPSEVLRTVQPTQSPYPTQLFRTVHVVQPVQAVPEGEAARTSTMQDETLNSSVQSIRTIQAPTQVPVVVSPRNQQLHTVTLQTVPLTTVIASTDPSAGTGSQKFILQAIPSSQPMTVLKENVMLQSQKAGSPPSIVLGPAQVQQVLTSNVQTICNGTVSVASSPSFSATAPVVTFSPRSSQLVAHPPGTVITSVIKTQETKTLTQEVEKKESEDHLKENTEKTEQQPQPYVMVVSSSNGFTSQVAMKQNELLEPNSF
ETV1, sequence (P50549 whole entry): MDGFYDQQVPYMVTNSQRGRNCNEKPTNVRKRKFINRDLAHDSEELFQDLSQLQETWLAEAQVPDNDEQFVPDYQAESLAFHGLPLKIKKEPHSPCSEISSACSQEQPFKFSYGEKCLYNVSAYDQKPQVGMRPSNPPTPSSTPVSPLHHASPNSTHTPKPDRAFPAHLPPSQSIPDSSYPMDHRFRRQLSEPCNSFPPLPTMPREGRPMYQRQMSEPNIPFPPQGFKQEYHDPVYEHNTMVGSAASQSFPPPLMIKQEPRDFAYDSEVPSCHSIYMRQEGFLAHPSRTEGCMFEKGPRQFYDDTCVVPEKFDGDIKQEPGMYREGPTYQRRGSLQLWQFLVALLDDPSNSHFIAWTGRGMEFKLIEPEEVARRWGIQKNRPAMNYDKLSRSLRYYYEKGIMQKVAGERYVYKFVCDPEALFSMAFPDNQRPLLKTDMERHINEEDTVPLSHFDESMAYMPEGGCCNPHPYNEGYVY
SPIB, sequence (Q01892 whole entry): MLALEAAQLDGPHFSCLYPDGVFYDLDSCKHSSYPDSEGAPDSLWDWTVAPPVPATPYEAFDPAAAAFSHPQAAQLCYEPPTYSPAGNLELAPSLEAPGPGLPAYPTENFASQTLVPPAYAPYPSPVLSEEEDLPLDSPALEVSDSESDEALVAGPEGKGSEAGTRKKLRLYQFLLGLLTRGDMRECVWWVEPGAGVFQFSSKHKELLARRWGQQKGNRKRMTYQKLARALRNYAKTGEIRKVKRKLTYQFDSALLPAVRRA
ELF4, sequence (Q99607 whole entry): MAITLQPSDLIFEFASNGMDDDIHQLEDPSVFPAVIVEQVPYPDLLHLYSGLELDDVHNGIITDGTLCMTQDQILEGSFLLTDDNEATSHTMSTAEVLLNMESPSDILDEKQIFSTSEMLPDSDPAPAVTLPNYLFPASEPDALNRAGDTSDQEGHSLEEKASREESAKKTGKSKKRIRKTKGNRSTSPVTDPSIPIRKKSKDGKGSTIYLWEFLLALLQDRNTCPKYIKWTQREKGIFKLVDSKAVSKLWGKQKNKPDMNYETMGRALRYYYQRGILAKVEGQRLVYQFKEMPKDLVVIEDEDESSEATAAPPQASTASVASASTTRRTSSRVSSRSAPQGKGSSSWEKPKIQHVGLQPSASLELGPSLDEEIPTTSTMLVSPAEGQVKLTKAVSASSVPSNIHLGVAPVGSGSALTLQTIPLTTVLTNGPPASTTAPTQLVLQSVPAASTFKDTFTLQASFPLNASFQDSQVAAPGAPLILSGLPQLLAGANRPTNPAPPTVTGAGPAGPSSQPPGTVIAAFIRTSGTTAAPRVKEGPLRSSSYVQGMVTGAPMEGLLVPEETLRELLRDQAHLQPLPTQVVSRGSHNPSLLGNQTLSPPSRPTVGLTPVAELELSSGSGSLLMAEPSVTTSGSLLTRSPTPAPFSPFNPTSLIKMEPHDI

For the sequence CATTAA, the binding signal in the test with ELK1 is 1 fold enrichment (6-mer frequency, TF over GST control); with GABPA it was 1.12 fold enrichment (6-mer frequency, TF over GST control); with ELF1, 1.07 fold enrichment (6-mer frequency, TF over GST control); in the test with EHF, 1.01 fold enrichment (6-mer frequency, TF over GST control); with SPI1, 1.04 fold enrichment (6-mer frequency, TF over GST control); with SPIB, 1.04 fold enrichment (6-mer frequency, TF over GST control). Moreover, the binding signal in the test with FEV is 1.01 fold enrichment (6-mer frequency, TF over GST control); with ETV5, 1.07 fold enrichment (6-mer frequency, TF over GST control); in the test with ELF4, 1.07 fold enrichment (6-mer frequency, TF over GST control); with ELK4, 1.02 fold enrichment (6-mer frequency, TF over GST control); in the test with ETV2, 1.04 fold enrichment (6-mer frequency, TF over GST control); with ETV1, 1.12 fold enrichment (6-mer frequency, TF over GST control). Moreover, the binding signal was 1.1 fold enrichment (6-mer frequency, TF over GST control) with ERF; 1.1 fold enrichment (6-mer frequency, TF over GST control) in the test with ETV3L; 1.04 fold enrichment (6-mer frequency, TF over GST control) with ETS2; 1.01 fold enrichment (6-mer frequency, TF over GST control) with SPDEF; 1.05 fold enrichment (6-mer frequency, TF over GST control) in the test with ETV7; 1.02 fold enrichment (6-mer frequency, TF over GST control) with ETV3. Besides, the binding signal in the test with ETV6 was 1.03 fold enrichment (6-mer frequency, TF over GST control).
